A number with no mark means an inactive call. Records with an inconclusive call do not appear. The source made the active and inactive calls. Unless noted, calls follow the shape of the dose curve; as a rule, active = well fitted curve in the direction sought with a large enough effect; inconclusive = small, poorly fitted or top-dose-only effect, or another doubt; inactive = no such curve, though single readings can be large; an effect the other way counts as inactive or inconclusive.

7 molecules from PubChem BioAssay (NCATS) can be followed below.

Assay [1] concerns the target Lysosomal acid glucosylceramidase (Homo sapiens) (UniProt P04062). As to the kind of experiment: Glucocerebrosidase-p2 (AID 348; in the data active = potency below about 10 µM; also: potency is read from the fitted curve at half-maximal effect). Particulars: purified GBA, blue fluorogenic substrate, 40 min. In outline: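 Normal human glucocerebrosidase (0.2 nM) with blue fluorogenic substrate (80 uM final) in citrate/phosphate pH 5.9 with 10mM sodium taurocholate, 0.01% tween-20; 40 min RT, NaOH/glycine stop; fluorescence Ex 365/Em 440; AC50 from a titration from 0.6 nM upwards.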

The nature of assay [2]: AP1 Signaling Pathway (AID 357; active = well fitted curve in either direction with a large enough effect, not every such curve was filed as active;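 also: ME-180 reporter cells stimulated with EGF at its EC50 level; % is scaled to controls: 0 for no effect and ±100 for the full control effect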). Particulars: ME-180 AP-1-bla reporter, EGF-induced, beta-lactamase ratio, 5 h; at 7.69 µM (top of the series) unless noted. In outline:
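First, ME-180 AP-1-bla cells were cultured overnight at 37 °C in low-serum Opti-MEM. Next, titrated compounds with EC50 EGF were incubated 5 hours. Finally, CCF4 was added for 2.5 hours and the 460/530 nm ratio recorded.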

In assay [3] the target is Cytochrome P450 1A2 (Homo sapiens) (UniProt P05177). Put plainly: p450-cyp1a2 (AID 410; calls by dose curve; also: potency is read from the fitted curve at half-maximal effect). Particulars: recombinant CYP1A2, luciferin-ME demethylation, luminescence; series mostly up to 57 µM. In outline:
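Read-out is luminescence from luciferin produced by CYP1A2 demethylation of Luciferin-ME (100uM, at Km). Detection reagent stopped the 60 min NADPH-dependent reaction; signals were normalized to 57 uM furafylline.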

A short description of assay [4]: NFAT Signaling Pathway (AID 444; active = well fitted curve in either direction with a large enough effect, not every such curve was filed as active;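 also: carbachol stimulus at about its EC50 of 1 µM final; % is scaled to controls: 0 for no effect and ±100 for the full control effect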). Particulars: Jurkat NFAT-bla M1, carbachol, beta-lactamase ratio, 5 h; at 7.69 µM (top of the series) unless noted. In outline:
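Jurkat cells carrying an NFAT-driven β-lactamase reporter and co-transfected muscarinic M1 receptor were treated with compound plus carbachol (1 uM final, an EC50 level) for 5 h at 37 °C. CCF4 loading followed for 1 h at RT; 460/530 nm ratio gave %activity.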

A short description of assay [5]: Stat Signaling Pathway (AID 446; active = well fitted curve in either direction with a large enough effect, not every such curve was filed as active;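 also: ME-180 cervical cancer cells given 40 pM IL-6 alongside compound; SIE-controlled beta-lactamase reporter measured as 460/530 nm FRET emission ratio; % is scaled to controls: 0 for no effect and ±100 for the full control effect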). To be noted: ME-180 (cervical carcinoma) SIE beta-lactamase reporter, IL-6 stimulated, 5 h; at 7.69 µM (top of the series) unless noted. In outline: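 Compound effects on IL-6-induced STAT reporter activity were measured in ME-180 cells. After overnight culture, cells were co-treated with 40 pM IL-6 for 5 hrs before beta-lactamase substrate loading at room temperature.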

Assay [6] deals with Glucocorticoid receptor (Homo sapiens) (UniProt P04150). As to the kind of experiment: GR-GFP Redistribution (AID 450;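 active = compounds whose dose series gives a full or clear partial fitted curve of increased nuclear translocation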; also: potency is read from the fitted curve at half-maximal effect). Particulars: U2OS GR-GFP nuclear translocation, laser cytometry, 2 h.
Assay [7] has the same target. Put plainly: GR-EFC Redistribution (AID 451; calls by dose curve; also: potency is read from the fitted curve at half-maximal effect). To be noted: CHO-K1 GR-EFC translocation, beta-gal luminescence, 2 h. The essentials: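 CHO-K1 cells stably expressing nuclear-localized β-gal enzyme acceptor and GR fused C-terminally to the enzyme donor fragment; ligand-driven nuclear translocation restores β-gal by complementation. Compounds titrated up to 46 uM final, 2 h at 37 °C; luminescence read.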

Assay [8] deals with Mitogen-activated protein kinase 10 (Mus musculus) (UniProt Q61831). As to the kind of experiment: JNK3 AlphaScreen Assay (AID 530; active = well fitted curve in either direction with a large enough effect, not every such curve was filed as active;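 also: kinase came from lysate of stimulated human HepG2 cells; % is scaled to controls: 0 for no effect and ±100 for the full control effect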). Particulars: JNK3 lysate, c-Jun phosphorylation; series mostly up to 57.1 µM. In outline: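 Biotinylated GST-cJun(1-79) served as substrate for JNK3 in HepG2 lysates stimulated with IL-1beta and TNF-alpha. ATP was 10 uM final, pH 7.6. Ser73 phosphorylation was quantified by AlphaScreen (680 nm excitation).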
(In general: In Alpha technology, singlet oxygen from a donor bead excites a nearby acceptor bead.)

Assay [9] addresses 3',5'-cyclic-AMP phosphodiesterase 4B (Homo sapiens) (UniProt Q07343). Put plainly: qHTS Assay for Inhibitors of PDE-IV (AID 607; active = well fitted activation curve with a large enough effect in the main read-out, with a control signal flat, not every such curve was filed as active; also: % of control where 0% means no effect). Particulars: HEK293 ACTOne CNG channel cells, membrane potential fluorescence; series mostly up to 22.9 µM. The essentials: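 ACTOne HEK293 cells carry a modified cAMP-gated CNG channel and express endogenous PDE4; plated 1000 cells/well, compounds up to 22.9 uM final. Membrane-potential dye fluorescence (ex 535/em 590) was read; parental cells received 10 uM forskolin + 100 uM RO 20-1724.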

The target of assay [10] is Cytochrome P450 3A4 (Homo sapiens) (UniProt P08684). Put plainly: qHTS Assay for Activators of Cytochrome P450 3A4 (AID 885). Also: nearly all actives have a fitted effect of over 65% in size. Particulars: recombinant CYP3A4, Luciferin-PPXE luminescence, 60 min; series mostly up to 57.1 µM. In outline: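 CYP3A4 activity: Luciferin-PPXE O-dealkylation, 25uM substrate, 200mM KPO4, RT throughout. Read-out is luciferase luminescence; higher values reflect activation.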

Assay [11] concerns the target Dual specificity protein kinase CLK4 (Homo sapiens) (UniProt Q9HAZ1). As to the kind of experiment: qHTS Assay for Inhibitors of CDC-like Kinase 4 (Kinase-Glo Assay) (AID 1770). Also: potency is read from the fitted curve at half-maximal effect; nearly all actives have a fitted effect of over 65% in size. Particulars: recombinant Clk4, Kinase-Glo ATP depletion luminescence; series mostly up to 66.7 µM. The essentials:
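Inhibition was judged from remaining ATP, measured by Ultra-Glo luciferase bioluminescence after Clk4 (25 nM) had acted on RS peptide at 1 uM ATP for 4.5 hours, room temperature.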

For assay [12] the target is unchanged. Put plainly: qHTS Assay for Inhibitors of CDC-like Kinase 4 (ADP-Glo Assay) (AID 1771). Also: potency is read from the fitted curve at half-maximal effect; nearly all actives have a fitted effect of over 70% in size. To be noted: recombinant CLK4, ADP-Glo luminescence; series mostly up to 80 µM. In outline: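 In this ADP-Glo format, 1 uM ATP and 100 uM RS peptide served as substrates for 25 nM Clk4 in Mg2+/EGTA/DTT/Triton buffer; reactions ran 1 hr at room temperature before luminescent ADP quantification.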
(qHTS replaces the single test concentration by a dilution series.)

A short description of assay [13]: Primary qHTS for small molecule stabilizers of the endoplasmic reticulum resident proteome: Secreted ER Calcium Modulated Protein (SERCaMP) assay (AID 1508630). Also: % is scaled to controls: 0 for no effect and ±100 for the full control effect. To be noted: SH-SY5Y GLuc-SERCaMP (Gaussia luciferase released on ER calcium loss) secretion, thapsigargin, luminescence; series mostly up to 38.4 µM. In outline: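 The SH-SY5Y reporter protocol was run at 3 concentrations up to 38.3 uM (primary) or 11 concentrations (follow-up): 16 h compound, 100 nM thapsigargin for 4 h, then extracellular luciferase luminescence.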

Assay [14] has as its target Cytochrome P450 3A4 (Homo sapiens) (UniProt P08684). Put plainly: qHTS Assay for Inhibitors and Substrates of Cytochrome P450 3A4 (AID 884). Also: potency is read from the fitted curve at half-maximal effect; nearly all actives have a fitted effect of over 50% in size. Particulars: recombinant CYP3A4, Luciferin-PPXE luminescence; series mostly up to 57.1 µM. The essentials:
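Luminescent readout of luciferin produced by CYP3A4 (20 nM) dealkylation of Luciferin-PPXE, 25 uM (its KM). NADPH-driven reaction ran 60 min at RT after 10 min compound preincubation; data scaled to 57 uM ketoconazole as 100% inhibition.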

Assay [15] concerns the target Ubiquitin carboxyl-terminal hydrolase 1 (Homo sapiens) (UniProt O94782). As to the kind of experiment: Inhibitors of USP1/UAF1: Pilot qHTS (AID 504865).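 Also: rhodamine fluorescence freed from ubiquitin-rhodamine substrate followed over time; top concentration of the series differs between compounds; % is scaled to controls: 0 for no effect and ±100 for the full control effect; nearly all actives have a fitted effect of over 35% in size.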 To be noted: purified USP1/UAF1, Ub-rhodamine cleavage fluorescence; series mostly up to 54.9 µM. In outline:
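Kinetic fluorescence assay: 1nM USP1/UAF1, 15 min compound preincubation, then 150nM Ub-Rho; 480/540 nm.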

The target in assay [16] is Cytochrome P450 2D6 (Homo sapiens) (UniProt P10635). As to the kind of experiment: qHTS Assay for Inhibitors and Substrates of Cytochrome P450 2D6 (AID 891). Also: potency is read from the fitted curve at half-maximal effect; nearly all actives have a fitted effect of over 60% in size. To be noted: recombinant CYP2D6, luciferin-ME EGE luminescence; series mostly up to 57.1 µM. The essentials: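 Luminescent read-out of luciferin formed by 5 nM human CYP2D6 demethylating 30 uM Luciferin-ME EGE (Km level) over 60 min at room temperature after NADPH regeneration addition. Data normalized to full inhibition by 1.43 uM quinidine.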
Cytochrome P450 2D6 (Homo sapiens), sequence (P10635 whole entry, looked up): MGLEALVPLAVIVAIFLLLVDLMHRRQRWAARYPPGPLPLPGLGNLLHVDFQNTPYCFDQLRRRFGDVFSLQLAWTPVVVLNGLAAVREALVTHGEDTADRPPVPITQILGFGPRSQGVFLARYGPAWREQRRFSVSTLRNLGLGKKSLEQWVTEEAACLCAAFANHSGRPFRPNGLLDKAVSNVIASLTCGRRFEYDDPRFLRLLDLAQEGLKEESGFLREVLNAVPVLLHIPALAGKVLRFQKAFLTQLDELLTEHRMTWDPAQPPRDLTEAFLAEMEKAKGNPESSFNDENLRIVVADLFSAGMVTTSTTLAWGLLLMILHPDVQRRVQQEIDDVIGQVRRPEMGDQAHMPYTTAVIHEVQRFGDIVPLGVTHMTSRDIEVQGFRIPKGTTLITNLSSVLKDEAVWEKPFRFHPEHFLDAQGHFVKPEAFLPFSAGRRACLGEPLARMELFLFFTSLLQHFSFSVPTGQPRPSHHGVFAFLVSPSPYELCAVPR

3',5'-cyclic-AMP phosphodiesterase 4B (Homo sapiens), sequence (Q07343 whole entry, looked up): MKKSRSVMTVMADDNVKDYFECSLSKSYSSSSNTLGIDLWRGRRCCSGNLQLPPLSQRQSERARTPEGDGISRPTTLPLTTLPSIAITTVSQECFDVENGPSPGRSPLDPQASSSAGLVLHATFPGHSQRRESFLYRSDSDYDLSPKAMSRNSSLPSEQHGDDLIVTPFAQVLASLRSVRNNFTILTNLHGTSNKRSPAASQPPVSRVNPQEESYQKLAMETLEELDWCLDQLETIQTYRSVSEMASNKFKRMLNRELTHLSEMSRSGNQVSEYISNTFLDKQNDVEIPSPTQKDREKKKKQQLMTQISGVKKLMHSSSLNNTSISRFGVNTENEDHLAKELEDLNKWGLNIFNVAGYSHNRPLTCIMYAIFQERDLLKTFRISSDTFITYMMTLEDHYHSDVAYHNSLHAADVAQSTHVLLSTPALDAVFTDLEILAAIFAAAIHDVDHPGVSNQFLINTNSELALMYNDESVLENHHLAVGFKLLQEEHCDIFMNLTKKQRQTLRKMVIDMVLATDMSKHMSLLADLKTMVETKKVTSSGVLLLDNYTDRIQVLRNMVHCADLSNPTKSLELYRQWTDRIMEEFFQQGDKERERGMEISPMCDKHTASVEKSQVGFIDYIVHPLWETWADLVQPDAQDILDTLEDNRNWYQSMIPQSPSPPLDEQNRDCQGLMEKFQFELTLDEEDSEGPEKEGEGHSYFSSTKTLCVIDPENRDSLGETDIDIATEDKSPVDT
Dual specificity protein kinase CLK4 (Homo sapiens), sequence (Q9HAZ1 whole entry, looked up): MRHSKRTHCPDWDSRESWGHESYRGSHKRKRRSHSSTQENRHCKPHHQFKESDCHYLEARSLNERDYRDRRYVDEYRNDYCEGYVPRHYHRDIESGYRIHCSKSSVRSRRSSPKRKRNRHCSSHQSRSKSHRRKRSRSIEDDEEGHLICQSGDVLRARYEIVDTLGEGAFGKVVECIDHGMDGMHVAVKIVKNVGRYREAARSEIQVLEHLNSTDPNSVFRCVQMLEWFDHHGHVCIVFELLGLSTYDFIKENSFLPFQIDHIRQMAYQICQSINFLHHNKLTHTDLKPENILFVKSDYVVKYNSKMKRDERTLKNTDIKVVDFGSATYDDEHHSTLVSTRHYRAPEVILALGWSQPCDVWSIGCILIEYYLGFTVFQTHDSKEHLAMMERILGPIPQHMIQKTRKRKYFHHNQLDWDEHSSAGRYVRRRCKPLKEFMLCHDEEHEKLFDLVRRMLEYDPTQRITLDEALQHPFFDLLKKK
Lysosomal acid glucosylceramidase (Homo sapiens), sequence (P04062 whole entry, looked up): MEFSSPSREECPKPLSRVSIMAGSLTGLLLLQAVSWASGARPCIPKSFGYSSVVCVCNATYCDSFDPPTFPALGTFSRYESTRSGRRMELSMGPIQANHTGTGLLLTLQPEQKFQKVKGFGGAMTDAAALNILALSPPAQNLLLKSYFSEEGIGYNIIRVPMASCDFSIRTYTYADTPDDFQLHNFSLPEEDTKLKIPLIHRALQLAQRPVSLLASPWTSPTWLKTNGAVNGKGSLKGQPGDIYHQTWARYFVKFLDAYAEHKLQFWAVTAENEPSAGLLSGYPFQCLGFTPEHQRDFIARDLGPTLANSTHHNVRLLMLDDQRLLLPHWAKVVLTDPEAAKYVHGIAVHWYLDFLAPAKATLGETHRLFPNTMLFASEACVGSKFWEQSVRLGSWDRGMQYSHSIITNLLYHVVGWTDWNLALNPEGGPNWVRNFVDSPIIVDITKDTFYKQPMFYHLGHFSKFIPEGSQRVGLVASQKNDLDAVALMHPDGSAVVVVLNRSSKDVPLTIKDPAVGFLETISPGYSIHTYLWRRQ
Cytochrome P450 3A4 (Homo sapiens), sequence (P08684 whole entry, looked up): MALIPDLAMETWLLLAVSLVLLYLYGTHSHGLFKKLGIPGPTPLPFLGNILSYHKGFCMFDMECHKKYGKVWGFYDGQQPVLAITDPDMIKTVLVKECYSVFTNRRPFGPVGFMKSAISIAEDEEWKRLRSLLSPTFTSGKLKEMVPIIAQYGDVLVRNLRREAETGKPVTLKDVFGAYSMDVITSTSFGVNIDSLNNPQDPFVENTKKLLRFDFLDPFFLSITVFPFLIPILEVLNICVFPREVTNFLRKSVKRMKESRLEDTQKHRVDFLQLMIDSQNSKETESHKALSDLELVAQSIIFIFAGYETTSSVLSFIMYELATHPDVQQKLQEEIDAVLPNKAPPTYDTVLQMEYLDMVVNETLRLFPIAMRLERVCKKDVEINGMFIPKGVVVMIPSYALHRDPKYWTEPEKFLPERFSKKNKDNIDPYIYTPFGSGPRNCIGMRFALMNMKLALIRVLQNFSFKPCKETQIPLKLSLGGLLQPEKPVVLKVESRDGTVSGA
Cytochrome P450 1A2 (Homo sapiens), sequence (P05177 whole entry, looked up): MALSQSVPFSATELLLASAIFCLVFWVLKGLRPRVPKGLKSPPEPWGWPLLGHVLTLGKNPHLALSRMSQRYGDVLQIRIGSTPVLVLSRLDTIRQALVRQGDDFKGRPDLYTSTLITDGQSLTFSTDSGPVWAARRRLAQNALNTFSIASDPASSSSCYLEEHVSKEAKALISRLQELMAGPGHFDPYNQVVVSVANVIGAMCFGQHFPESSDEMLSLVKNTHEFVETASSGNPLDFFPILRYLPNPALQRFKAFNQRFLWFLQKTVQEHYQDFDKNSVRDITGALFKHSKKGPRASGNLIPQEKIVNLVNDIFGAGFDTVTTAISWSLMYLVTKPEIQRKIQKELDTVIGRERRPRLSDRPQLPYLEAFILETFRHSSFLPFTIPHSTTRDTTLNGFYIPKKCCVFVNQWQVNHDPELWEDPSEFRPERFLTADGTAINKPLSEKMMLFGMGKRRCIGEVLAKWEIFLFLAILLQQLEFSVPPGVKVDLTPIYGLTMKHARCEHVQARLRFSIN
Glucocorticoid receptor (Homo sapiens), sequence (P04150 whole entry, looked up, the tested form may be a part): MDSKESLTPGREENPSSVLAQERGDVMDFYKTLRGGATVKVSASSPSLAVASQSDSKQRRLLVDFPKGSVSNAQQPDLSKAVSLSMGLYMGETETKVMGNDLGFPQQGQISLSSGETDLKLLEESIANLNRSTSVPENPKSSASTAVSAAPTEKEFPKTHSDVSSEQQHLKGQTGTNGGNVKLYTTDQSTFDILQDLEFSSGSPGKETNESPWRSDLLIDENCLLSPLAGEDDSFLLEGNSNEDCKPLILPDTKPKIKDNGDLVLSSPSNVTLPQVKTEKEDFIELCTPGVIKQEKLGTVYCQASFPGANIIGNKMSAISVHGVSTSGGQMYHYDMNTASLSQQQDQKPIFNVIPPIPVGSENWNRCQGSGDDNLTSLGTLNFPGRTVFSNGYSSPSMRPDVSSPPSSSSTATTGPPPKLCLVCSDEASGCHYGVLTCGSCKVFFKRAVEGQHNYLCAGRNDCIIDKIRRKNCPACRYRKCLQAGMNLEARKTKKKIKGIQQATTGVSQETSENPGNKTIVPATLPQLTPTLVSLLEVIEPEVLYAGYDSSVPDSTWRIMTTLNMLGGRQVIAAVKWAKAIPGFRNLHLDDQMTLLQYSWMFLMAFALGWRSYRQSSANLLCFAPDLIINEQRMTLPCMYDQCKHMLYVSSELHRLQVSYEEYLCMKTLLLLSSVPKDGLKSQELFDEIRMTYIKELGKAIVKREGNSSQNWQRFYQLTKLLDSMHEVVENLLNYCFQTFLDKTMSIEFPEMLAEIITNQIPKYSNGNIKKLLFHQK
Ubiquitin carboxyl-terminal hydrolase 1 (Homo sapiens), sequence (O94782 whole entry, looked up): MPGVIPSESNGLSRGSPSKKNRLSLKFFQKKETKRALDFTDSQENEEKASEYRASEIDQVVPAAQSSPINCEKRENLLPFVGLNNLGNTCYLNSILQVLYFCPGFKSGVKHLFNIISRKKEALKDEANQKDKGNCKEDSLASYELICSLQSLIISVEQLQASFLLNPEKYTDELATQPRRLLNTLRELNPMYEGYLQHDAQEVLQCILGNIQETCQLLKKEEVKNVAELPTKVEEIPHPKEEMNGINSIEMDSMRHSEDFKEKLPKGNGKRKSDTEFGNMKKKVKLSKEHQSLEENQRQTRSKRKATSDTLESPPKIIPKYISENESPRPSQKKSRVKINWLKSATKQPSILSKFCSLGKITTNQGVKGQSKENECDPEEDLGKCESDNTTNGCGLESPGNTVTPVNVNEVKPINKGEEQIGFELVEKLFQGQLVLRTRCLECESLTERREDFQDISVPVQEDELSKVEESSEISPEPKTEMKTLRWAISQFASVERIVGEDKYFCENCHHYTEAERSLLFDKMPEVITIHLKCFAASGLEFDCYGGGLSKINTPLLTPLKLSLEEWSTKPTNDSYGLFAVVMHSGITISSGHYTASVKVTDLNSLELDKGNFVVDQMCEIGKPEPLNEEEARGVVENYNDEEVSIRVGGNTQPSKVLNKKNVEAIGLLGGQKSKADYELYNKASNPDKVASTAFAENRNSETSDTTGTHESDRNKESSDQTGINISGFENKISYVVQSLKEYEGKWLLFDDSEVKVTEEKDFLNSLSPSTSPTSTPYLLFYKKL

With `Cc1cccc(CNc2cc(-c3ccccc3Cl)ncn2)c1`, the Potency is more than 11.4 µM in assay [1]; 3.16 µM (active) in assay [3]; more than 46 µM in assay [6]; more than 46 µM in [7]; 28.2 µM (active) in assay [11]; 28.2 µM (active) in assay [12]. Besides, the activity change, negative = inhibition in assay [2] is 13.1%; in assay [4] it was -3.92%. Further, the activity, negative = inhibition in assay [5] is 0.338%. Besides, the Potency result in assay [8], in [9] and in assay [10] was “inactive” in each case. For the same molecule, the outcome in assay [13] was inactive.
As for `N#Cc1cccc(-c2nccc(NCc3cccnc3)n2)c1`, the Potency in assay [1] was more than 11.4 µM; in assay [3], 0.251 µM (active); in assay [6], more than 46 µM; in [7], more than 46 µM; in assay [14], 0.794 µM (active); in assay [11], 14.1 µM (active). In assay [12], the Potency was 14.1 µM (active). For the same molecule, the activity change, negative = inhibition in assay [4] is 16.5%. Besides, the activity, negative = inhibition in assay [5] was 0.752%. Moreover, the Potency entry in assay [8], in assay [10] and in [15] was “inactive” in each case. The outcome in assay [13] was inactive.
As for `COc1cccc(-c2nc(N(C)Cc3ccco3)c3ccccc3n2)c1`, the Potency was more than 11.4 µM in [1]; 0.316 µM (active) in assay [3]; more than 46 µM in assay [6]; more than 46 µM in assay [7]; 5.01 µM (active) in assay [16]; 12.6 µM (active) in assay [11]. For the same molecule, the Potency in assay [12] is 12.6 µM (active). Further, in [2], the activity change, negative = inhibition is -7.73%. Moreover, in assay [5], the activity, negative = inhibition is -9.79%. Further, the Potency entry in assay [8] and in assay [10] was “inactive” throughout. Moreover, in [13], the result was inactive.
Turning to `COc1ccc2[nH]cc(CCNc3cc(-c4cccnc4)ncn3)c2c1`, the Potency was more than 11.4 µM in [1]; 3.16 µM (active) in assay [3]; more than 46 µM in assay [6]; more than 46 µM in assay [7]; 3.98 µM (active) in assay [14]; 14.1 µM (active) in assay [11]. For the same molecule, the Potency in [12] was 15.8 µM (active). Further, the activity change, negative = inhibition in [2] was -10.1%; in assay [4], 15.6%. For the same molecule, the activity, negative = inhibition in assay [5] is -2.74%. Besides, the Potency result in [9], in assay [10] and in assay [15] was “inactive” each time. Further, the result in assay [13] was inactive.
`CN1CCN(c2ccnc(-c3cccnc3)n2)CC1`: the Potency in assay [1] was more than 11.4 µM; in assay [6], more than 46 µM; in assay [7] it was more than 46 µM; in assay [11], 25.1 µM (active); in assay [12], 15.8 µM (active). The activity change, negative = inhibition is -0.185% in assay [2] and 0.489% in assay [4]. Besides, the activity, negative = inhibition in assay [5] was 12.4%. For the same molecule, the Potency entry in assay [8], in assay [9] and in assay [15] was “inactive” in each case. Also, the result in [13] was inactive.
Take `COc1ccccc1CNc1cc(-c2ccccc2Cl)ncn1`: the Potency in assay [1] was more than 11.4 µM; in [6], more than 46 µM; in assay [7] it was more than 46 µM; in assay [11], 25.1 µM (active); in [12], 15.8 µM (active). For the same molecule, the activity change, negative = inhibition in assay [2] is -13.2%; in [4] it was 0.444%. Further, the activity, negative = inhibition in assay [5] is -1.65%. Further, the Potency result in assay [8], in assay [10] and in assay [15] was “inactive” each time. Also, in assay [13], the outcome was inactive.
As to `N#Cc1ccccc1-c1ccc2ncnc(NCc3ccccc3)c2c1`, the Potency in assay [1] is more than 11.4 µM; in [6] it was more than 46 µM; in [7], more than 46 µM; in [11] it was 5.01 µM (active); in [12] it was 7.94 µM (active). The figures for the activity change, negative = inhibition in assay [2] and in assay [4] were -20.7% and 16.5%, respectively. Further, the activity, negative = inhibition in assay [5] was 27.7%. Moreover, the Potency result in assay [8] is “inactive”. The result in assay [13] was inactive.
